# SMARCA2 act – activators of SMARCA2 function. MG213 cells, MMTV-luciferase reporter, dexamethasone, overnight. activation, % at 9.1 µM. 370,000 compounds, 1% hits. AID 652017; in the data active = activation above about 7.8%;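 note: 0% = vehicle wells and 100% = reference activator wells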
# Vif inh – blocks HIV Vif function; HEK293T cells, Vif self-association by quenched fluorescence, imaging, 24 h; inhibition, % at 7.49 µM; 340,000 compounds, 0.35% hits; in the data active = inhibition above about 50%, passing the limit was not always enough; inconclusive = no clear call, values can overlap the other calls; inactive = below about 31%
# NR3A LBD binder – modulators (binders) of human NR3A ligand-binding domain | NR3A LBD differential scanning fluorimetry, Tm shift; 0% = protein alone, 100% = glycine-bound protein | AID 1259313 | 340,000 compounds, 2.5% hits | Tm shift relative to glycine control, % at 25 µM;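 active = melting temperature shift of at least 10% of the positive control shift, at one fixed dose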
# NadD block – NadD (S. aureus) enzyme inhibition. AID 602399. 360,000 compounds, 0.78% hits. inhibition, % at 20 µM. purified NadD enzyme, colorimetric absorbance read-out; in the data active = inhibition above about 26%
# SKN-1 inh – blocks SKN-1 activity in C. elegans | C. elegans VP596 Pgst-4::GFP/RFP ratio, acrylamide-induced, 24 h | 360,000 compounds, 0.49% hits | inhibition, % at 21.8 µM;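 active = interference check ratio from 0.5 to 1.5 plus GFP to RFP signal ratio inhibition reaching or exceeding a fixed threshold, cut at about 30% in these data, passing the limit was not always enough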
# esBAF inh – SWI/SNF esBAF complex inhibition. mouse ES cells, Bmi1-luciferase knock-in reporter, 24 h; 100% = twice the neutral-well signal. reporter increase, % at 12.5 µM. 350,000 compounds, 2% hits; in the data active = activation above about 40%; inconclusive = no clear call, values can overlap the other calls;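 note: 0% = median of the plate's neutral control wells and 100% = double that signal; a rise in the Bmi1 reporter signal indicates esBAF inhibition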
# SMARCA2 act conf – confirmation of SMARCA2 (BRM) function activators | AID 652260 | MG213 cells, MMTV-luciferase with dexamethasone, luminescence, overnight; MG213 cells expressing E1A, Rb sequestered; DMSO wells 0%, reference activator 100% | activation, % at 9.1 µM | 3,500 compounds, 30% hits | shares compounds with SMARCA2 act;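 active = activation above its plate's cutoff, the mean activation of tested wells plus 3 SD, cut at about 7.9% in these data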
# VP16 Luc act – counter-screen for SMARCA2 activators: GAL4-VP16 luciferase reporter activation; AID 686939; HEK293 GAL4-VP16 pG5luc reporter, luciferase luminescence; scaled: DMSO wells 0%, SAHA wells 100%; activation, % at 9.1 µM; shares compounds with SMARCA2 act; 3,500 compounds, 41% hits;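 active = activation above the solvent-only control well mean plus 3 SD, averaged across control plates, cut at about 5.2% in these data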
# Starred values were filed as active, the others as inactive; i = inactive; ? = inconclusive; / = no result given; ! = not confirmed by another sample. The list is not random: actives were taken first. Their share in the collection is about 5.2%.
SMILES,SMARCA2 act,Vif inh,NR3A LBD binder,NadD block,SKN-1 inh,esBAF inh,SMARCA2 act conf,VP16 Luc act
Cc1ccc(/C=C2/NC(=O)[C@H](C)NC2=O)cc1,8.4*,0,0,-1,-13,16,2,3
Cc1ccc(Nc2ccc(C(=O)O)cc2N)cc1,9.4*,/,-2,/,/,/,1,9.5*
CCN(CC)CCNc1nc2cc(OC)c(OC)cc2c2nc(-c3ccccc3)nn12,9.7*,-34,2,-8,3,-6,26*,1
COCCNS(=O)(=O)c1ccc(F)c(OC)c1,14*,2,-1,-2,2,3,-1,1
C[C@H](CO)N1C[C@H](C)[C@@H](CN(C)Cc2ccc(Cl)c(Cl)c2)Oc2ccc(NS(=O)(=O)c3ccc(Cl)cc3)cc2C1=O,/,/,/,/,/,1,/,/
COC(=O)N1C(=O)[C@@](Cc2ccccc2)(c2ccccc2)N1C(=O)OC,-1,-5,4,0,11,-15,/,/
CN1C(=O)c2cc(NS(=O)(=O)c3ccc(F)cc3)ccc2OC[C@H]2O[C@H](CC(=O)NCC(F)(F)F)CC[C@@H]21,/,/,/,/,/,-1,/,/
CS(=O)(=O)Nc1ccc2c(c1)[C@H]1C[C@H](CC(=O)NCc3ccccn3)O[C@H](CO)[C@H]1O2,/,/,/,/,/,-5,/,/
OCC1OC(n2cnc3c(NCCc4ccccc4)ncnc32)C(O)C1O (centres undefined),11*,25,3,7,14,36,5,7.8*
CCN(CC)C(=O)CCc1nnc(Cc2cccc(C(F)(F)F)c2)o1,16*,-1,-1,-2,8,/,3,9.2*
COc1ccc(C(C(=O)N(C)C2CCCC2)N(Cc2ccc(F)cc2)C(=O)c2cc(C)[nH]n2)cc1OC (centres undefined),11*,/,/,/,/,/,4,0
COc1cc(NC(=O)COc2ccccc2[N+](=O)[O-])ccc1NC(=O)c1ccco1,2,-12,-1,-8,13,11,/,/
COc1ccc(Nc2cc(C(=O)NCCCN3CCOCC3)c3ccccc3n2)cc1OC,9.8*,?,0,2,11,7,1,1
C[C@H](NC(=O)C[C@@H]1CC[C@@H](NC(=O)C2CCC2)[C@@H](CO)O1)c1ccccc1,/,/,/,/,/,-3,/,/
Cc1onc(-c2ccccc2)c1C(=O)OCC(=O)Nc1ccc2c(c1)OCO2,-4,-14,-2,1,3,1,/,/
COC(=O)C[C@@H]1C[C@H]2c3cc(N)ccc3O[C@H]2[C@@H](CO)O1,/,/,/,/,/,-7,/,/
COc1ccccc1CN1CC[C@H]2[C@H](CO)Nc3ccc(C#Cc4ccccc4)cc3[C@H]21,/,/,/,/,/,2,/,/
O=C(COc1ccccc1)NC1CCSC1=O (centres undefined),-3,5,0,3,-1,/,/,/
C/C(=N/NC(=O)c1ccc2c(c1)OCO2)c1ccc(NC(=O)c2ccc(F)cc2)cc1,8.3*,0,-10,-1,-2,35,6,7.2*
CN(C)c1ccc(-c2noc(C3CCN(S(=O)(=O)c4cccc(C(=O)O)c4)CC3)n2)cc1,9.7*,2,6,5,9,4,4,-2
Cc1cccc2nc(=S)n(C(=O)c3ccco3)n12,8.6*,14,-1,-2,8,75*,7,14*
COc1ccc(CNCCC2(Cc3ccccc3)CC(C)N(C)CC2C)cc1OC (centres undefined),8.3*,-2,-1,2,-14,/,5,2
CCCCn1c(=N)n(CC(=O)c2ccc(OC)cc2)c2ccccc21,9.4*,/,/,/,/,/,20*,-2
c1coc(-c2nnc(NC3=NCCC3)o2)c1,8.8*,/,0,1,-36,15,3,5.4*
CC1(C(=O)N2CC3(CC(c4cccc(NC(=O)COc5ccc(Cl)cc5)c4)=NO3)C[C@@H]2C(N)=O)CC1 (some centres undefined),1,-2,3,4,2,1,/,/
CN(C)S(=O)(=O)c1cccc(NC(=O)COC(=O)c2ccc3ccccc3n2)c1,1,15,4,1,22,-9,/,/
Cc1ccc(S(=O)(=O)N2CC[C@@H]3[C@H]2c2cc(C#Cc4ccc(F)cc4)ccc2N[C@@H]3CO)cc1,/,/,/,/,/,-2,/,/
CCc1ccc(C(=O)CN2C(=O)NC(C)(c3ccc(C)cc3)C2=O)cc1 (centres undefined),9.1*,10,-3,7,4,-3,6,0
